# Results filed as inconclusive are left out. Entries that show only a call come without a potency. Values without a mark were called inactive. The source made the active and inactive calls. Calls come from the whole dose curve.
# Molecular target: Beta-2 adrenergic receptor (Homo sapiens) (UniProt P07550)
# Experiment: Adrenergic beta2 receptor (ADRB2) small molecule antagonists, cell-based qHTS assay (AID 1963592); note: nearly all actives have a fitted effect of over 50% in size
# Conditions: CHO-ADRB2 cells, isoproterenol-stimulated cAMP HTRF ratio, 0.5 h; series mostly up to 92.4 µM; activity change, negative = inhibition: at the top concentration
# From the text: U.S. Tox21 Program National Center for Advancing Translational Sciences [NCATS] Division of Preclinical Innovation [DPI] U.S. Environmental Protection Agency [EPA] National Institutes of Environmental Health Sciences [NIEHS] National Toxicology Program [NTP] U.S. Food and Drug Administration [FDA] Tox21 Assay Overview: Beta adrenergic receptors (Beta-ARs) belong to the G-protein coupled receptor (GPCR) superfamily, includes three subtypes - beta1, beta2, and beta3. Beta1-AR is the predominant receptor subtype expressed in the heart, and beta2-AR is expressed in the kidney, lung, blood vessel and in the heart, and beta3 is found in the adipocytes. Beta1 and 2 ARs couple to Gs protein and elevate cyclic adenosine mono phosphate (cAMP), which activates protein kinase A and leads to the downstream signaling responsible for the physiological actions. Beta-AR agonists or antagonists are the most prescribed therapeutic agents for heart failure and asthma, and these were one of the first target receptors for the rational drug design. Tox21 10K compound library was screened using the cAMP-Gs dynamic assay (Cisbio Bioassays, Shelton, CT) to identify agonists/antagonists of the Gs-coupled human adrenergic, beta2 receptor (ADRB2) in the CHO-ADRB2 cell line (Codex BioSolutions, Inc. Gaithersburg, MD), which stably over-expresses ADRB2. The principle of cAMP-Gs dynamic assay is based on HTRF technology, which facilitates the fluorescence resonance energy transfer (FRET) between donor Europium cryptate and acceptor d2-labeled cAMP. The cAMP generated within cells competes with the red acceptor, d2-labled cAMP, for binding to the monoclonal anti-cAMP-cryptate (Europium donor). An increase in intracellular cAMP leads to the disruption of FRET signal, and the signal is inversely proportional to the cAMP concentration. Propranolol HCl (Sigma-Aldrich, St. Louis, MO) was used as a positive control in the screening.
# Tox21 Assay Protocol Summary: CHO-ADRB2 cells were dispensed at 1,000/well in 4uL assay medium into white/solid 1536-well plates (Greiner Bio-One North America Inc., Monroe, NC) using a Multidrop Combi dispenser (ThermoFisher Scientific, Waltham, MA). The assay plates were incubated at 37C and 5% CO2 for an overnight (18-20hr). Then positive control and test compounds dissolved in DMSO were transferred to the assay plates at 23nL using a Pintool station (Wako, San Diego, CA). Following the compound and positive control transfer, 1uL agonist-stimulation mix containing 1nM Isoproterenol HCl, 100uM IBMX and 25uM Ro-20-1724 was added to each well of the assay plates using BioRAPTR Flying Reagent Dispenser (FRD, Beckman Coulter, Brea, CA). The assay plates were incubated at room temperature for 0.5hr. Then 2.5ul each d2-labled cAMP and anti-cAMP-cryptate solutions were added separately to each well of the assay plates using an FRD and the assay plates were incubated at room temperature for 1hr. The fluorescence signal was measured at two different wavelengths (665nm and 615nm) using an Envision plate reader (Perkin Elmer, Shelton, CT). Data were expressed as the ratio of 665 nm/615 nm.
# Chain of Beta-2 adrenergic receptor (Homo sapiens) (P07550 whole entry, looked up): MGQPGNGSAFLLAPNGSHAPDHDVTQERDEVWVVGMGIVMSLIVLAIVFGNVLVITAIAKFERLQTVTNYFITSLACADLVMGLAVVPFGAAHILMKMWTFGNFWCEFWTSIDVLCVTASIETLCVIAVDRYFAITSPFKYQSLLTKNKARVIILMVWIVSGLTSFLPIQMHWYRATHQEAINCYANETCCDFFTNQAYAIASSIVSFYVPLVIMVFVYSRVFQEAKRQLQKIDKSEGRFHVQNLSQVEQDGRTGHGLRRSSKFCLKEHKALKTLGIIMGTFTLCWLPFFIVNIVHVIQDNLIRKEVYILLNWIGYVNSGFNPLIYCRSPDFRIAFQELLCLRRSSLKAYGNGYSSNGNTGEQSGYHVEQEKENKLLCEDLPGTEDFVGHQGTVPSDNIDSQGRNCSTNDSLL
SMILES,"activity change, negative = inhibition",Potency
O=C(O)C(F)(F)C(F)(F)C(F)(F)C(F)(F)C(F)(F)C(F)(F)C(F)(F)C(F)(F)F,-4.47%,
Clc1ccc(C(Cl)(Cl)Cl)cn1,-7.97%,
COP(=O)(O)OC,0.435%,
CCCCCCI,-2.82%,
O=C(O)C(Cl)(Cl)Br,-10.1%,
CCCCC(CC)COC(=O)Cl (stereo not given),,inactive
C=CC(=O)NC(C)(C)CC(C)=O,-2.26%,
[O]=[Cr][O][Cr]=[O],-1.36%,
CC(C)[N+](C)(CCC(C(N)=O)(c1ccccc1)c1ccccc1)C(C)C,-4.93% [at 42.5 µM],
N#Cc1cccc(C#N)c1,,inactive
O=C/C=C/c1ccccc1,,inactive
COc1ccc(C(O)(c2cncnc2)C2CC2)cc1 (stereo not given),-1.47%,
CCCCN(CCCC)N=O,,inactive
CCC(C)(C)c1ccc(O)cc1,,inactive
CCCCCCCCCCCCCCCC[N+](C)(C)C,,inactive
Oc1ccc(Cl)c(Cl)c1,-22.9%,
C[C@]12CC[C@H]3[C@@H](CC=C4C[C@@H](O)CC[C@@]43C)[C@@H]1CC[C@@H]2O,1.48% [at 42.5 µM],
COc1ccc(C=O)cc1OC,,inactive
C=C(Cl)CCl,1.16%,
CCC(=O)O[C@@H]1C=C2CCC3C(CCC4(C)C3CC[C@@H]4OC(=O)CC)C2CC1 (stereo not given in full),3.79% [at 42.5 µM],

SMILES,"activity change, negative = inhibition",Potency
CC(C)(O)C#N,,inactive
CN1CC[C@]23c4c5ccc(O)c4O[C@H]2[C@@H](O)CC[C@H]3[C@H]1C5,-4%,
CC(=O)O,,inactive
CC(C)(C)C(=O)Cl,-11%,
COCCl,,inactive
CCCCC(CC)COC(=O)c1ccc(C(=O)OCC(CC)CCCC)c(C(=O)OCC(CC)CCCC)c1 (stereo not given),,inactive
ClC(Cl)=C(Cl)C(Cl)=C(Cl)Cl,,inactive
CCC[N+](=O)[O-],,inactive
Nc1ccc2ccccc2c1,,inactive
NNc1ccccc1,,inactive
C=CCOC(Cn1ccnc1)c1ccc(Cl)cc1Cl (stereo not given),,inactive
C[C@]1(O)CC[C@H]2[C@@H]3CCC4=CC(=O)CC[C@]4(C)[C@@]3(F)[C@@H](O)C[C@@]21C,-16.7%,
O=C(NC(=O)c1c(F)cccc1F)Nc1cc(Cl)c(OC(F)(F)C(F)C(F)(F)F)cc1Cl (stereo not given),,inactive
ClC1(Cl)C2(Cl)C3(Cl)C4(Cl)C(Cl)(Cl)C5(Cl)C3(Cl)C1(Cl)C5(Cl)C24Cl (stereo not given),5%,
CN(C)NC(=O)CCC(=O)O,,inactive
COC(=O)C(Br)CBr (stereo not given),-0.803%,
O=c1[nH]c(=O)[nH]c(=O)[nH]1,,inactive
CCC(C)n1c(=O)[nH]c(C)c(Br)c1=O (stereo not given),0.114%,
CCCOC(=O)c1ccccc1C(=O)OCCC,,inactive
CCCCOCCOP(=O)(OCCOCCCC)OCCOCCCC,,inactive
